Consider ten compounds from PubChem BioAssay (EPA / NIEHS).

Inconclusive results are not listed. Some compounds were tested as several samples or in several runs, with calls that do not always agree. Active and inactive are the calls of the source. Rule for the calls: active = hit-call score of the fitted dose curve at least 0.9, where 1 is the maximum; inconclusive = response in the unintended direction; inactive = score below 0.9.

A short description of this test: CCTE_Mundy_HCI_hNP1_Pro_ResponderAvgInten: CCTE's Proliferation Assay in human neuroprogenitor cells, Mundy Lab (AID 2284224). As to the method:
CCTE_Mundy_HCI_hNP1_Pro is a multiplexed, cell-based-readout assay that uses neural stem cells derived from a neuroepithelial cell lineage of WA09 embryonic cells with measurements taken at 26.25 hours after chemical dosing in a microplate: 96-well plate.CCTE_Mundy_HCI_hNP1_Pro_ResponderAvgInten is one of three components of the CCTE_Mundy_HCI_hNP1_Pro assay. It measures proliferation related to percentage of BrdU positive cells using High Content Imaging of fluorescently labelled markers.Data from the assay component CCTE_Mundy_HCI_hNP1_Pro_ResponderAvgInten was analyzed at the endpoint CCTE_Mundy_HCI_hNP1_Pro_ResponderAvgInten in the positive analysis fitting direction relative to DMSO as the negative control and baseline of activity. Using a type of growth reporter, loss -of-signal activity can be used to understand viability effects.
Human neural progenitor cells (hNP1) were obtained as cryopreserved cells from ArunA Biomedical, Athens Georgia. Cells are plated on pre-coated poly-L-ornithine/laminin clear bottom and opaque 96 well plates (day 0). Plates are placed in a 37 °C, 5% CO2 incubator for 40 to 44 hours at which time plates are removed from the incubator and 10 uL of a freshly made chemical solution is added to each well. Twenty hours after the addition of the chemicals, the clear plates are removed from the incubator and 11 uL of a BrdU solution is added to each well. The plates are returned to the incubator for four hours. After four hours, the plates are fixed with a 4% paraformaldehyde solution.
On to `COC(=O)N(C(=O)N1CO[C@@]2(C(=O)OC)Cc3cc(Cl)ccc3C2=N1)c1ccc(OC(F)(F)F)cc1`, for which the call was inactive.

Regarding `CS(=O)(=O)c1cc(C(F)(F)F)ccc1C(=O)c1cnoc1C1CC1`, the compound was called inactive.

The term AC50 denotes the concentration giving half of the maximal activity seen. As to `CCOP(=O)(OCC)Oc1nc(Cl)c(Cl)cc1Cl`, the compound was called inactive and the AC50 was 73.7 µM (active).

For `N#CN=C1SCCN1Cc1ccc(Cl)nc1`, the compound was classed as inactive. Same read-out and setting: under `COP(=O)(OC)O/C(C)=C/C(=O)N(C)C` stands “inactive”.

Turning to `C=C(C)CN(CC)c1c([N+](=O)[O-])cc(C(F)(F)F)cc1[N+](=O)[O-]`, the AC50 was 19 µM (active). For the compound `CO/N=C(/C1=NOCCO1)c1ccccc1Oc1ncnc(Oc2ccccc2Cl)c1F`, the call was inactive. Turning to `O=C(Nc1ccccc1-c1ccc(Cl)cc1)c1cccnc1Cl`, the compound was called inactive. In the case of `CCN(CC)c1nc(C)cc(OP(=S)(OC)OC)n1`, the AC50 is 89.2 µM (active). Same read-out and setting: as for `Cc1c(COC(=O)[C@@H]2[C@H](/C=C(\Cl)C(F)(F)F)C2(C)C)cccc1-c1ccccc1`, the figure is 3.68 µM (active).
